Screening results deposited in PubChem by several laboratories.
Hits are enriched below; roughly 1.3% of the tested compounds scored in any of these assays.
TcdB GH inh: TcdB glycohydrolase inhibitors, primary screen, biochemical, single point, plate reader; inhibition, % at 9.99 µM; TcdB glycohydrolase enzymatic assay; Toxin B (Clostridioides difficile), P18177; 350,000 tested, 0.24% active; AID 652162, 2013; in the data active = inhibition above about 10%
SSB-PriA inh: inhibitors of Klebsiella pneumoniae PriA binding to SSB C-terminal tail, primary screen, biochemical, AlphaScreen. 430,000 tested, 0.6% active. AlphaScreen SSBct-PriA binding, biotinylated peptide. inhibition, % at 33 µM; in the data active = inhibition mostly above about 37%, no sharp cut-off; inactive = mostly below about 20%;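 also: plate controls were negative control peptide for no effect and reference peptide for full effect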
DUSP3 inh: VHR1 phosphatase inhibitors, primary screen, biochemical, absorbance, uHTS; inhibition, % at 13.3 µM; 290,000 tested, 0.52% active; Dual specificity protein phosphatase 3 (Homo sapiens), P51452; recombinant VHR phosphatase, pNPP absorbance; in the data active = inhibition above about 50%
BH1578 lux ind: inducers of Vibrio cholerae quorum light production without autoinducers, primary screen, BH1578 luxS cqsA deficient, single point. V. cholerae BH1578 lux reporter, luminescence, 6 h. activation, % at 18.7 µM. 350,000 tested, 0.16% active; in the data active = activation mostly above about 9.7%, no sharp cut-off
CCHF vOTU inh-1: CCHFV vOTU protease inhibitors, primary screen, biochemical, Pep-AMC substrate, fluorescence | Crimean-Congo hemorrhagic fever virus L polyprotein viral ovarian tumor (vOTU) protease … | inhibition, % at 11.5 µM | 370,000 tested, 0.55% active | AID 651958, 2012; also: 0% = vehicle wells with enzyme and 100% = no enzyme wells
3CLpro inhibitor: SARS-CoV 3CLpro protease inhibitors, primary screen, biochemical, quenched FRET; Replicase polyprotein 1ab (Severe acute respiratory syndrome coronavirus), P0C6X7; recombinant SARS-CoV 3CLpro, quenched FRET peptide cleavage; inhibition, % at 6 µM; 290,000 tested, 0.14% active; AID 1706, 2009; in the data active = inhibition above about 12%
CCHF vOTU inh-2: CCHFV vOTU protease inhibitors, confirmation, biochemical, Pep-AMC substrate, fluorescence. Recombinant CCHFV vOTU. inhibition, % at 11.5 µM. shares compounds with CCHF vOTU inh-1. 1,900 tested, 17% active. AID 686976, 2013
Numbers without * were called inactive; i = inactive; x = no result shown. Rule as the data show it, unless noted: active = inhibition above about 30%; inactive = the rest.

SMILES	TcdB GH inh	SSB-PriA inh	DUSP3 inh	BH1578 lux ind	CCHF vOTU inh-1	3CLpro inhibitor	CCHF vOTU inh-2
Cc1ccc(-n2c(C)nc3ccc(NC(=O)c4ccncc4)cc3c2=O)cc1	x	4.0	x	x	x	x	x
CCc1c(C)sc(NC(=O)OC)c1C(=O)N1CCCCC1	x	-6.0	-2.4	-0.5	-0.3	-2.6	x
CC(C)(c1ccccc1)c1ccc(OCCn2cnc3ccccc3c2=O)cc1	x	4.6	16.1	i	31.3*	0.2	3.7
COc1ccc(NS(=O)(=O)c2ccc3c(c2)[C@H]2C=CC[C@H]2[C@@H](c2ccc(C(=O)O)cc2)N3)cc1	0.7	9.0	-3.8	i	38.5*	1.9	25.8
COc1ccc(-c2cc(=O)n(CCC#N)[nH]2)cc1	x	-1.3	1.2	3.1	62.5*	1.1	-27.3
CC(=O)Nc1ccc(Nc2nc3ccccc3nc2NS(=O)(=O)c2ccc(Cl)c([N+](=O)[O-])c2)cc1	-1.0	-0.2	x	0.5	31.7*	x	15.0
CC(Nc1cccc2ccccc12)C(=O)N/N=C/c1ccc([N+](=O)[O-])cc1 (stereo unspecified)	x	x	41.8	-1.5	104.0*	2.8	-5.9
O=C(CNC(=O)OCc1ccccc1)Nc1ccccc1Cc1nc(-c2cccs2)no1	x	8.0	x	x	x	x	x
Cc1ccc(S(=O)(=O)/N=C2/NC(=O)/C(=C/c3cc([N+](=O)[O-])ccc3O)S2)cc1	-10.8	x	-3.8	-0.5	42.5*	6.9	10.7
Cc1cccc(NC(=O)c2sc3nc4c(c(-c5cccs5)c3c2N)CN(C)CC4)c1	x	-2.8	0.0	-2.2	30.2*	-13.8	48.1*
CCCNC(=O)C(=O)NCc1ccsc1	x	4.0	x	x	x	x	x
CC1(CC(=O)N/N=C/c2ccc(-c3cccc(C(F)(F)F)c3)o2)OCCO1	1.0	x	-1.2	-0.2	34.6*	7.9	-6.9
COc1ccc(C2C(C(=O)N3CCCC3)c3cc(OC)c(OC)cc3C(=O)N2C)cc1OC (stereo unspecified)	x	-24.8	15.5	-0.4	30.8*	-4.3	-23.0
CCn1ccc(C(=O)Nc2nc(-c3cc(Cl)ccc3Cl)cs2)n1	x	-19.0	x	x	x	x	x
NC(=O)c1sc2nc3c(c(-c4ccco4)c2c1N)CCC3	1.8	1.2	20.7	0.9	49.0*	-16.3	13.5
CC(=O)Oc1ccc2nc(/C=C/c3ccc(C=O)cc3)oc(=O)c2c1	3.5	0.1	-7.9	i	11.9	2.6	x
CCOc1cc(N2CCOCC2)c(OCC)cc1NC(C)C(=O)N1CCN(CC)CC1 (stereo unspecified)	-2.8	4.0	16.7	-0.7	31.2*	5.1	2.5
Cc1ccccc1-n1c(/C=C/c2ccccn2)nc2ccccc2c1=O	0.3	-3.1	23.1	0.7	31.6*	-1.3	0.3
O=C1Cc2ccccc2C(=O)N1Cc1ccccc1	x	7.8	15.8	i	93.0*	1.0	90.6*
Cc1cc(-n2c(C)cc(C(=O)COc3ccc4ccc(=O)oc4c3)c2C)no1	x	-9.8	16.5	-6.3	-28.1	2.2	x
O=C1C=C(N2CCOCC2)c2ccccc2C1=O	0.4	8.8	17.9	0.4	102.7*	4.0	93.8*
COCCNc1nc2ccccc2n2cnnc12	0.6	-6.0	9.5	-1.0	-2.3	1.2	x
O=C(c1ccccc1)N(Cc1ccc(F)cc1)Cc1nc2ccccc2c(=O)[nH]1	x	3.3	22.2	-0.9	1.5	-1.4	x
O=C(O)c1[nH]c2ccccc2c1C(c1cc(Cl)cc([N+](=O)[O-])c1O)c1c(C(=O)O)[nH]c2ccccc12	-0.5	3.0	10.7	-0.2	45.9*	11.6	26.2
O=C(c1ccno1)N(CCN1CCOCC1)c1nc2ccc(F)cc2s1	x	-15.0	x	x	x	x	x
SMILES	TcdB GH inh	SSB-PriA inh	DUSP3 inh	BH1578 lux ind	CCHF vOTU inh-1	3CLpro inhibitor	CCHF vOTU inh-2
COc1ccccc1CNC(=O)COC(=O)C1CCN(c2ccc(C(F)(F)F)cn2)CC1	-0.1	-12.8	x	-1.4	43.5*	x	-10.3
COc1cc([N+](=O)[O-])cc(/C=N/NC(=O)C(C)Nc2cccc3ccccc23)c1O (stereo unspecified)	1.1	x	17.0	i	5.2	-12.1	x
COc1ccc(NC(=O)Cn2cc(-c3ccccc3)c(N(C)C)n2)cc1Cl	x	23.0	x	x	x	x	x
O=C1C=C(Nc2cccc3cccnc23)c2ccccc2C1=O	-0.4	8.1	15.6	-0.4	37.9*	1.5	28.8
OC(c1ccc(Cl)c(Cl)c1)c1ncc(-c2ccccc2C(F)(F)F)[nH]1 (stereo unspecified)	-6.4	x	x	i	34.1*	x	-10.2
Cc1ccc2c(c1Cl)NC(C(=O)O)C1CC(Sc3ccccc3[N+](=O)[O-])C(Cl)C21 (stereo unspecified)	x	30.0	4.8	-0.4	x	3.1	x
O=C(Nc1nc(-c2ccccc2)cs1)c1ccccc1F	-1.8	-23.9	-12.0	i	-5.8	4.5	x
O=C(c1ccc(C(F)(F)F)cc1)N1CCC(=O)N([C@H](COCc2ccc(C(F)(F)F)cc2)Cc2ccccc2)CC1	-0.8	x	x	x	33.7*	x	6.7
O=C1c2ccccc2C(=O)N1CCCCN(C(=O)c1cccc([N+](=O)[O-])c1)c1ccc(Cl)cc1	x	-8.1	35.7	-2.4	13.3	2.4	x
COc1cccc(C(c2c(C)[nH]n(-c3ccccc3)c2=O)c2c(C)[nH]n(-c3ccccc3)c2=O)c1O	-1.1	9.0	x	-0.2	98.8*	x	-3.7
O=C(COC(=O)C1CC1)Nc1ccc(Oc2ccccc2)cc1	x	-14.6	3.1	-0.2	-1.8	1.7	x
CC(C)(Oc1ccc(Cl)cc1)C(=O)NCc1nnnn1C1CCCCC1	x	-6.0	x	x	x	x	x
Cc1ccc(S(=O)(=O)n2cnc3cc([N+](=O)[O-])ccc32)cc1C	x	-1.5	39.1	0.9	6.0	2.8	x
CCCCCCn1c(=O)n2n(c1=O)[C@@H]1CN(S(=O)(=O)c3ccc(C)cc3)C[C@]1(O)[C@@H](OC(=O)Nc1cccs1)C2	1.0	x	x	0.5	33.9*	x	-5.8
CCCCCCCCCCOC(=O)Cn1c(COc2ccccc2)[n+](C)c2ccccc21	0.0	-13.4	1.8	i	29.6*	-0.7	22.8
CCCNC(=O)CCc1nnc2ccc(N3CCC(C)CC3)nn12	0.7	4.0	1.0	1.8	1.5	2.6	x
COc1ccc(C)cc1S(=O)(=O)N(C)CC(=O)Nc1ccc2c(c1)OCO2	0.7	5.5	1.2	i	30.4*	-6.0	0.2
CCOc1ccc(C(=O)C(C)OC(=O)C2CCN(c3ccc(C(F)(F)F)cn3)CC2)cc1 (stereo unspecified)	-2.1	-1.8	x	-1.2	35.1*	x	9.9
CN(C)CCCN1c2ccc([N+](=O)[O-])cc2CCc2cc([N+](=O)[O-])ccc21	-10.8	-2.9	x	-11.1	35.4*	x	-4.0
CC(C)C[C@@H](COCc1cccc(C(F)(F)F)c1)N1CCN(C(=O)c2ccc(C(F)(F)F)cc2)CCC1=O	1.2	x	x	x	38.5*	x	16.2
COc1ccc(C(=O)Nc2ccc(O)c3ccccc23)cc1	-7.5	2.1	x	0.9	30.6*	x	-8.6
